Screen size: about 320,000 compounds; about 22,000 (6.9%) were called active. Roughly 27% stayed inconclusive and do not appear here. Shown is part of a subset that was picked to be rich in actives. Values without a mark were called inactive. The call rests on the fitted dose curve; in most records, active means well fitted inhibition curve with a large enough effect; inconclusive means small, poorly fitted or top-dose-only effect, or another doubt; inactive means no such curve, though single readings can be large or run the other way.
Test: Primary qHTS for delayed death inhibitors of the malarial parasite plastid, 96 hour incubation
Conditions: P. falciparum luciferase reporter growth; series mostly up to 28.7 µM; activity change, negative = inhibition: at the top concentration
Summary of the method: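 Luminescence readout: decreased luciferase signal marks inhibited growth of reporter-expressing P. falciparum in infected red cells (2% hematocrit, 0.05% parasitemia final), exposed to compound two generations (96 h, 37 C, 5% CO2).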
On the % scale 0 is the no-effect control and ±100 the full control effect; potency means the concentration at half of the fitted maximal effect.

Row | Structure (SMILES) | Potency | activity change, negative = inhibition
1 | Cc1cc(OCC(=O)N(C)c2c(N)n(Cc3ccccc3)c(=O)[nH]c2=O)c(C(C)C)cc1Cl | – | 0.877%
2 | c1ccc(-c2cnc(CN3CCN(c4ccccc4)CC3)o2)cc1 | – | 32%
3 | Cc1cccc(N2CCN(C(C)C(=O)N3CCc4ccccc43)CC2)c1C (configuration not stated) | – | -15.4%
4 | COC(=O)/C(NC(C)=O)=C(\C)c1ccc(Cl)cc1 | – | 15.3%
5 | COc1ccc(OCC(=O)Nc2ccc(NC(=O)c3ccco3)c(C)c2)cc1 | – | -10.7%
6 | O=C(Cn1c(-c2cscn2)nc2ccccc21)Nc1ccc(Cl)cc1 | inactive | –
7 | Cc1ccc(-c2c[n+](CC(=O)Nc3ccccc3)c3n2CCC3)cc1 | 3.7 µM (active) | –
8 | O=C(CN1CCN(S(=O)(=O)/C=C/c2ccccc2)CC1)Nc1ccc(N2CCOCC2)cc1 | – | -2.43%
9 | C/C(=N\NC(=O)Cc1ccc(Br)cc1)c1cccnc1 | – | -24.8%
10 | O=C(CCc1ccc(S(=O)(=O)N2CCOCC2)cc1)Nc1ccc2ccccc2c1 | 5.22 µM (active) | –
11 | COc1ccccc1C(=O)NC(CCSC)C(=O)N1CCN(C(C)=O)CC1 (configuration not stated) | – | 31.3%
12 | CCC1CCCCN1C(=O)CSc1nc2c(c(=O)n(C)c(=O)n2C)n1C (configuration not stated) | – | 30.9%
13 | CC1(C)O[C@@H]2[C@H](O1)[C@@H](COS(=O)(=O)O)O[C@H]2n1ccc(=O)[nH]c1=O | – | 58.2%
14 | CC(C)C(NC(=O)c1c(F)cccc1F)C(=O)NCc1ccncc1 (configuration not stated) | – | 0.117%
15 | COc1ccc(CCNC(=S)N2CCN(S(=O)(=O)c3ccc(F)cc3)CC2)cc1 | 2.94 µM (active) | –
16 | O=C(Nc1nnc(C2CC2)s1)c1cc(Cl)sc1Cl | – | 6.36%
17 | COc1ccc(-c2ocnc2C(=O)Nc2ccc3c(c2)CCC3)cc1 | – | 13%
18 | O=C(NCCCN1CCCC1=O)c1ccc(S(=O)(=O)Nc2ccccc2)cc1 | – | 3.54%
19 | O=C(O)c1[nH]c2ccccc2c1C(c1cccc(O)c1)c1c(C(=O)O)[nH]c2ccccc12 | – | 31.7%
20 | NS(=O)(=O)c1ccc(CCNc2nc(C(F)(F)F)nc3ccccc23)cc1 | – | 2.6%
21 | O=C(NCC1CCCO1)c1cc2c(s1)CCCC2 (configuration not stated) | – | 282%
22 | CSCCC(=O)N1CCCC(CNC(=O)c2ccccc2Cl)C1 (configuration not stated) | – | 0%
23 | COc1ccc(C(C(=O)NC2CCCC2)N(CCCO)C(=O)Cn2nnc(-c3ccc(C)o3)n2)cc1 (configuration not stated) | 3.7 µM (active) | –
24 | O=C(Nc1cccc(Cl)c1)OCc1ccccn1 | – | 154%
25 | CCn1c(SC(C)C(=O)Nc2ccc(N3CCOCC3)cc2)nnc1-c1ccco1 (configuration not stated) | – | 3.27%
26 | O=C(CSc1nc(-c2ccccc2)cs1)Nc1cccc([N+](=O)[O-])c1 | 10.4 µM (active) | –

Row | Structure (SMILES) | Potency | activity change, negative = inhibition
27 | O=C(NCc1ccco1)/C(=C\c1cccc([N+](=O)[O-])c1)NC(=O)c1ccco1 | – | 23.6%
28 | O=C(NCCc1ccccn1)c1cccnc1Oc1ccc(Cl)cc1 | – | -15.1%
29 | Cc1ccccc1OCC(=O)NNC(=O)c1ccc(-n2cncn2)c([N+](=O)[O-])c1 | – | 23.3%
30 | O=C(Nc1sc2c(c1C(=O)O)CCC2)c1ccccc1F | – | 1.99%
31 | C[n+]1ccc(C(=O)NCc2ccccc2)cc1 | – | -9.48%
32 | COc1ccc(-n2c(SCC(=O)OC(C)C)nnc2-c2ccccn2)cc1 | 2.08 µM (active) | –
33 | O=C1CC[C@H](O)CCN1[C@H](CSc1ccc(Br)cc1)Cc1ccccc1 | – | 1.74%
34 | COc1ccc(C2CC(c3cccs3)=NN2C(=O)CSc2nncs2)cc1OC (configuration not stated) | 10.4 µM (active) | –
35 | COc1ccc(N2CCN(C(=O)CN3C(=O)COc4ccccc43)CC2)cc1 | – | 2.23%
36 | C[C@@H]1CC[C@@]2(OC1)O[C@H]1C[C@H]3[C@@H]4CC=C5C[C@@H](O)[C@H](O)C[C@]5(C)C4CC[C@]3(C)[C@H]1[C@@H]2C (some centres not stated) | – | 18.3%
37 | CN1CCN(c2ccc(S(=O)(=O)N3CCOCC3)cc2NC(=O)CCc2ccccc2)CC1 | – | -0.796%
38 | CSc1nccc(NC(=O)c2ccc(C(C)(C)C)cc2)n1 | – | 13.2%
39 | CCOC(=O)N1CCN(C(=O)CSc2nc(=O)n3cccc(C)c3n2)CC1 | – | 8.94%
40 | CCS(=O)(=O)c1ccc(-c2cccc(NC(=O)c3ccc(Br)o3)c2)nn1 | – | 1.83%
41 | Cc1ccnc(N2C(=O)c3ccc([N+](=O)[O-])cc3C2=O)c1 | – | -15.9%
42 | CC(C)OCCCNC(=O)c1cc(Sc2ccc(F)cc2)nc2ccccc12 | 3.29 µM (active) | –
43 | CC1CC(C)(C)CC2(C1)NC(=O)N(CC(=O)Nc1nccs1)C2=O (configuration not stated) | – | 2.21%
44 | CC1CCN(C(=O)CCNC(=O)c2ccccc2)CC1 | – | 0%
45 | COc1cccc(/C=C2\Sc3ccc(C(=O)NCC4CCCO4)cc3N(C)C2=O)c1 (configuration not stated) | – | 11.3%
46 | FC(F)(F)c1cccc(-c2nc(COc3ccc(Cl)cc3Cl)no2)c1 | – | -2.32%
47 | Cc1cc(OCCN2CCCC2)ccc1C(C)C | – | -17.9%
48 | CCOc1ccccc1-c1cc(C(=O)N2CCOCC2)c2ccccc2n1 | – | -10.4%
49 | Cc1cc(-c2ccc(/C=N/n3cnnc3)o2)c([N+](=O)[O-])cc1C | – | 7.32%
50 | CCOC(=O)C(C)n1cnc2c(nnn2-c2ccc(F)cc2)c1=O (configuration not stated) | – | 79.2%
51 | CSCCC1NC2(C(=O)Nc3ccc(Cl)cc32)[C@@H]2C(=O)N(C3CCCC3)C(=O)[C@H]12 (some centres not stated) | 11.7 µM (active) | –
52 | Cc1cccc(NC(=O)c2cccc(C(F)(F)F)c2)c1 | – | 4.71%

Row | Structure (SMILES) | Potency | activity change, negative = inhibition
53 | COCCNc1ncnc2c1nc1n2CCCC1 | – | 16.5%
54 | O=C(N/N=C/c1ccccn1)c1cccc(NC(=O)c2ccc(Cl)cc2)c1 | – | 34.1%
55 | COC(=O)CSc1nnc(NC(=O)CCc2ccccc2)s1 | – | 12.1%
56 | NC(=O)CC(NC(=O)Cc1ccc(Br)cc1)c1ccc(NC2CC3CCC2C3)c([N+](=O)[O-])c1 (configuration not stated) | 11.7 µM (active) | –
57 | Cc1cccc(NC(=O)/C=C/c2ccc3c(c2)OCO3)n1 | 9.28 µM (active) | –
58 | COc1ccc(/C=C2\SC(=S)N(CCC(=O)Nc3ccccn3)C2=O)cc1OC | – | 79.2%
59 | CCOC(=O)c1c(-c2ccc(C)cc2)csc1/N=C(\C)C1=C(O)c2ccccc2C1=O | – | -6.18%
60 | CCc1nc2ccc(C(=O)N3CCN(c4cccc(Cl)c4)CC3)cc2nc1CC | 7.38 µM (active) | –
61 | COc1cccc(C(=O)Nc2ccc(N3CCN(C(=O)c4ccco4)CC3)cc2)c1 | – | 15.5%
62 | COc1ccc(S(=O)(=O)N2CCN(C(=S)NCC3CCCO3)CC2)cc1OC (configuration not stated) | – | -5.09%
63 | O=C(Oc1ccc(-c2nnco2)cc1)c1ccc(F)c(S(=O)(=O)N2CCOCC2)c1 | – | -11.3%
64 | Cc1cc(N2CCN(c3ccc(F)cc3)CC2)n2ncnc2n1 | – | 33.7%
65 | CCC(=O)N1c2ccc(S(=O)(=O)CCC(=O)N3CCN(c4ccccc4)CC3)cc2CC1C (configuration not stated) | – | -23.9%
66 | COc1ccccc1NC(=O)CSc1nnc(Cc2cccn2C)n1-c1ccc(F)cc1 | – | 29.7%
67 | Fc1ccccc1N=C1Nc2cccc3cccc1c23 | – | 5.56%
68 | Cc1ccc(SCc2cc(=O)[nH]c(N3CCCCC3)n2)cc1 | 5.22 µM (active) | –
69 | Cc1ccc(C)c(S(=O)(=O)Nc2cc(C)on2)c1 | – | 36.9%
70 | O=C(Nc1nc(-c2ccc(-c3ccccc3)cc2)cs1)c1cnccn1 | – | 58.2%
71 | CCc1ccc(NC(=O)Cn2nnc(C(=O)NCc3ccc4c(c3)OCO4)c2N)cc1 | – | 20.3%
72 | CCCn1nc(Oc2nc(NC(C)C)nc(N(C)C)n2)ccc1=O | – | 33.8%
73 | COC(=O)C1=C(Nc2ccc(C)cc2)C=C(C)C(C(=O)OC)C1c1ccc(F)cc1 (configuration not stated) | 11.7 µM (active) | –
74 | Cc1ccc(-n2ncc3c2CC(C)(C)CC3NC(=O)Cc2c(C)noc2C)cc1 (configuration not stated) | – | 0%
75 | C/C=C(/C)C(=O)Nc1cccc(C2=NOC3(C2)C[C@@H](C(N)=O)N(C(=O)C2(C)CC2)C3)c1 (some centres not stated) | – | 70.1%
76 | CC(=O)c1c(C)[nH]c(C(=O)CN2C(=O)NC(C)(C)C2=O)c1C | – | 19.8%
77 | O=C(NC1CCCCC1)c1ccc(-c2ccc(Cl)cc2)o1 | – | 131%
78 | Cc1cc(C)n2nc(SCC(=O)NC(=O)NCc3ccco3)nc2n1 | – | 2.98%

Row | Structure (SMILES) | Potency | activity change, negative = inhibition
79 | CC1CCN(C(=O)c2cc3nc(C4CC4)cc(C(F)(F)F)n3n2)CC1 | – | 9.96%
80 | COc1cc(OC)nc(N/N=C(\c2ccccc2)c2ccncc2)n1 | 5.22 µM (active) | –
81 | CC(O)c1nc2ccccc2n1Cc1ccc([N+](=O)[O-])cc1 (configuration not stated) | 1.85 µM (active) | –
82 | CCN1CCN(Cc2c(O)ccc3c(=O)c(-c4ccc(OC)c(OC)c4)c(C(F)(F)F)oc23)CC1 | – | 90%
83 | CC(C)COC(=O)C1C2C=CC3(CN(C(C)c4ccc(Br)cc4)C(=O)C13)O2 (configuration not stated) | 6.57 µM (active) | –
84 | CC1(C)CC2CC(C)(CN2c2ncnc3ccc(Br)cc23)C1 (configuration not stated) | 16.5 µM (active) | –
85 | CC(C)NC(=O)CCCn1c(=S)[nH]c2cc3c(cc2c1=O)OCO3 | – | 4.1%
86 | COc1ccc(CS(=O)/C(Cl)=C(/Cl)C(=O)Nc2ccc(OC)nc2)cc1 (configuration not stated) | 2.94 µM (active) | –
87 | O=C(CCNC(=O)c1ccccc1Cl)NCc1ccco1 | – | -28.5%
88 | CN1CCC(CN)(N2CCN(c3ccccc3)CC2)CC1 | 11.7 µM (active) | –
89 | CN(Cc1ccccc1)C(=O)CSc1nc2ccccc2[nH]1 | – | 9.42%
90 | CC(=O)c1cc(CN2CCC(n3nccc3NC(=O)c3ccccc3Cl)CC2)cs1 | – | 23%
91 | COc1nc(OC)nc(N(C)CCO)n1 | – | 45.2%
92 | O=C(O)c1ccc(Cn2c(=S)[nH]c3cc(Cl)ccc3c2=O)cc1 | – | 20.1%
93 | O=C(NCc1ccccc1Cl)C1CCN(S(=O)(=O)N2CCOCC2)CC1 | – | 4.74%
94 | COc1ccccc1CN(C)C(=O)c1cc2ccccc2o1 | – | -19.2%
95 | COc1ccccc1CNC(=O)C1CCN(S(=O)(=O)c2ccc3c(c2)OCCO3)CC1 | – | 53.5%
96 | CC(CN1CCCCC1)c1ccccc1 (configuration not stated) | – | 8.4%
97 | CN1CCN(CC(=O)Nc2sc3c(c2C#N)CCC(C(C)(C)C)C3)CC1 (configuration not stated) | – | 4.93%
98 | O=S(=O)(Nc1ccccc1Br)c1cccs1 | – | 9.4%
99 | CCCCN(C1CCS(=O)(=O)C1)S(=O)(=O)c1ccc(C(C)C)cc1 (configuration not stated) | – | 2.84%
100 | Cc1ccc(C)c(NC(=O)C(c2ccccc2)N2CCN(CC(=O)NC3CC3)CC2)c1 (configuration not stated) | 14.7 µM (active) | –
101 | CN1CCN(Cc2nc3c(c(=O)n(C)c(=O)n3C)n2Cc2cccc3ccccc23)CC1 | – | 2.21% [at 5.75 µM]
102 | Cc1ccc(-c2nnc(CN3CCN(C)CC3)o2)cc1 | – | 73.6%

Source: PubChem BioAssay AID504834 (National Center for Advancing Translational Sciences (NCATS), 2011)
